# Results: publication PMC7862700, “An all-to-all approach to the identification of sequence-specific readers for epigenetic DNA modifications on cytosine”
# Tests used:
# Test in all cases: DAPPL (digital affinity profiling via proximity ligation, sequencing); 10 mM Tris-HCl pH 7.5, 50 mM NaCl, 1 mM DTT, 4% glycerol, room temperature, 30 min; GST-TFs on glutathione beads, 16-mer random dsDNA library, 0.1% formaldehyde crosslink after washing; high values mean tight binding
# [1] = biological target: T1, FLI1 (Homo sapiens, UniProt Q01543 1-452); conditions: protein: recombinant; tags: N-terminal GST; dsDNA, one strand shown
# T1 sequence: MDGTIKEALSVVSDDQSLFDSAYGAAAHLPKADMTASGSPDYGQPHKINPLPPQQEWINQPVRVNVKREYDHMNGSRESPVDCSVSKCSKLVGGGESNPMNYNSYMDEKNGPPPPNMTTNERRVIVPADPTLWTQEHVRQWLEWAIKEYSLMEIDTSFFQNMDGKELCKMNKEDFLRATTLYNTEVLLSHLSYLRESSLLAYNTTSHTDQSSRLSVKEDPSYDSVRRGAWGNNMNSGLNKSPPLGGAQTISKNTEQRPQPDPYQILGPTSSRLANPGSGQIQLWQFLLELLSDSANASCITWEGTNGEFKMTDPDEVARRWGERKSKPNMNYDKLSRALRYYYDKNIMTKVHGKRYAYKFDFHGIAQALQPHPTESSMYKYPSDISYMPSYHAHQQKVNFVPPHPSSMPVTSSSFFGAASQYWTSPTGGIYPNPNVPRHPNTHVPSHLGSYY
# Summary of the method: (§1)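 Human transcription factors were made in yeast as GST fusions, captured on glutathione beads and barcoded with DNA. With a tag-only sample included, the pool was incubated with 200 nmole of a random double-stranded 16-mer DNA library in Tris/NaCl/DTT/glycerol buffer at room temperature for 30 min, then crosslinked with 0.1% formaldehyde after washing, ligated by proximity, amplified and sequenced. For binding signal, each hexamer's read frequency for a factor is divided by its frequency for the tag-only sample.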
# [2] = biological target: T2, ELK1 (Homo sapiens, UniProt P19419 1-428); conditions: protein: recombinant; tags: N-terminal GST; dsDNA, one strand shown
# T2 sequence: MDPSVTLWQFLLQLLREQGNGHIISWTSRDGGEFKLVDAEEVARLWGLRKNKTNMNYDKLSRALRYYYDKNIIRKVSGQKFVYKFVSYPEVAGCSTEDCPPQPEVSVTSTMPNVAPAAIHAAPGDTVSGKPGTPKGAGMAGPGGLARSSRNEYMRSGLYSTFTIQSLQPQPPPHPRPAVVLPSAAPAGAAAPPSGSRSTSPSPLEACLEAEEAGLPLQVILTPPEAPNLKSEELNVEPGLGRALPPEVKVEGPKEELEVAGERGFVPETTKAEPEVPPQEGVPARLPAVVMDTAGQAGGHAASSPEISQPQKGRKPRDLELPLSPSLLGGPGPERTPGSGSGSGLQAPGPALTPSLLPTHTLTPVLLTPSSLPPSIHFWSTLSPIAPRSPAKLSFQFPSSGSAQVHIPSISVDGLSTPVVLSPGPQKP
# Summary of the method: as §1
# [3] = biological target: T3, GABPA (Homo sapiens, UniProt Q06546 1-454); conditions: protein: recombinant; tags: N-terminal GST; dsDNA, one strand shown
# T3 sequence: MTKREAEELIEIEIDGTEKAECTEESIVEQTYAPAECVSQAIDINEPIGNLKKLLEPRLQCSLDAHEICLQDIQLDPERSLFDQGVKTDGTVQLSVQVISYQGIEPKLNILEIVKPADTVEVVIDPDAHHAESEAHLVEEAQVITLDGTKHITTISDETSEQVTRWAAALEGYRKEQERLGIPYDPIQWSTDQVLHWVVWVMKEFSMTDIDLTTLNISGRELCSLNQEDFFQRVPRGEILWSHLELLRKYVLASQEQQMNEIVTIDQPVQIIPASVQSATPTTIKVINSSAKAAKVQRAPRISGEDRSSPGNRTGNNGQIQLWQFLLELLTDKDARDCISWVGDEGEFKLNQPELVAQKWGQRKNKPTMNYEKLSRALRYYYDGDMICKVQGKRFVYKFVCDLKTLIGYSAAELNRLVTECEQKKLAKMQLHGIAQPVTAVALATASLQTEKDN
# Summary of the method: as §1
# [4] = biological target: T4, ERG (Homo sapiens, UniProt P11308 1-479); conditions: protein: recombinant; tags: N-terminal GST; dsDNA, one strand shown
# T4 sequence: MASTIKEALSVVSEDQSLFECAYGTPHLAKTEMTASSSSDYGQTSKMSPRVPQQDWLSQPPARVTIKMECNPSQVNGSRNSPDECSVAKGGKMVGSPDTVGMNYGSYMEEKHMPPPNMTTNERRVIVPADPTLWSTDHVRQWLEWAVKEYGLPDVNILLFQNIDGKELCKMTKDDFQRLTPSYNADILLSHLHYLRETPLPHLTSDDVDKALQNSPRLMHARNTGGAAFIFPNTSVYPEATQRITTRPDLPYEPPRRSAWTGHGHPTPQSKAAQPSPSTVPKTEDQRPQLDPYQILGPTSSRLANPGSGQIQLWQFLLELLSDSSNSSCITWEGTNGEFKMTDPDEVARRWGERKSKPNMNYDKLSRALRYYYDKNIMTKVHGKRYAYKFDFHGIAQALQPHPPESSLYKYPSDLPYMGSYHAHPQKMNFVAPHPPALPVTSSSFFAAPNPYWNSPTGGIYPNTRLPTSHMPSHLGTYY
# Summary of the method: as §1
# [5] = biological target: ELF1 (Homo sapiens, UniProt P32519 1-619); conditions: protein: recombinant; tags: N-terminal GST; dsDNA, one strand shown
# ELF1, sequence (P32519 whole entry): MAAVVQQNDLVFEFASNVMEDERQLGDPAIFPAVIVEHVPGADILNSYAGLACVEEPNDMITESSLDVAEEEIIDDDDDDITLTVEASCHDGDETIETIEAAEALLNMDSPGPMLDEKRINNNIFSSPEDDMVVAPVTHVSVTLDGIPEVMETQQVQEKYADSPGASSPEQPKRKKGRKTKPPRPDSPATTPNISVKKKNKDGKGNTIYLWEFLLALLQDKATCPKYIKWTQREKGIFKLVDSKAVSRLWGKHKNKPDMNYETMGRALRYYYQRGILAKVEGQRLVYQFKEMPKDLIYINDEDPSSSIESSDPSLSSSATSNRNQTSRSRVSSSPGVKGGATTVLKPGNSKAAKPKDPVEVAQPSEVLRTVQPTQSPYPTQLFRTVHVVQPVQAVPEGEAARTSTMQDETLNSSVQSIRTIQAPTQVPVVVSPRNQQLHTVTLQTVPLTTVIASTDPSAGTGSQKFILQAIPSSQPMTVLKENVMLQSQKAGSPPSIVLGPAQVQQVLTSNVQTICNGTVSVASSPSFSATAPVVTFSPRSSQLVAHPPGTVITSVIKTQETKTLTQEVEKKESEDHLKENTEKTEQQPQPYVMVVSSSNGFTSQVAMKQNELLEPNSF
# Summary of the method: as §1
# [6] = biological target: T5, EHF (Homo sapiens, UniProt Q9NZC4 1-300); conditions: protein: recombinant; tags: N-terminal GST; dsDNA, one strand shown
# T5 sequence: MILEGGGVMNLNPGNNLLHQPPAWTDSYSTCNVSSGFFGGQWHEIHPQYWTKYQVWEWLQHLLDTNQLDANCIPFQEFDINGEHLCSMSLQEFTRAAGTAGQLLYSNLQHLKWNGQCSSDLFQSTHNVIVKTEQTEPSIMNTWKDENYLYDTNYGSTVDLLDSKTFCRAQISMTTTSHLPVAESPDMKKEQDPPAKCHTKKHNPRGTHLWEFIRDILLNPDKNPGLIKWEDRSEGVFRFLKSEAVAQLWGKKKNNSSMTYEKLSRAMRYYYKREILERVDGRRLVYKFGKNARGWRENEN
# Summary of the method: as §1
# [7] = biological target: SPI1 (Homo sapiens, UniProt P17947 1-270); conditions: protein: recombinant; tags: N-terminal GST; dsDNA, one strand shown
# Summary of the method: as §1
# [8] = biological target: SPIB (Homo sapiens, UniProt Q01892 1-262); conditions: protein: recombinant; tags: N-terminal GST; dsDNA, one strand shown
# SPIB, sequence (Q01892 whole entry): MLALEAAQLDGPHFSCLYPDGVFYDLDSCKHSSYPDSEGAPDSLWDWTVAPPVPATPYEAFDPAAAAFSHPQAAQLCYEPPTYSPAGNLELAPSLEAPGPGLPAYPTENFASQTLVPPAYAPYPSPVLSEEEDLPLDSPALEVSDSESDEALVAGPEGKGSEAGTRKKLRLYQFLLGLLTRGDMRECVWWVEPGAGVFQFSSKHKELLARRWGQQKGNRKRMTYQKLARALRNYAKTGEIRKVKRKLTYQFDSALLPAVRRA
# Summary of the method: as §1
# [9] = biological target: T6, ELK3 (Homo sapiens, UniProt P41970 1-407); conditions: protein: recombinant; tags: N-terminal GST; dsDNA, one strand shown
# T6 sequence: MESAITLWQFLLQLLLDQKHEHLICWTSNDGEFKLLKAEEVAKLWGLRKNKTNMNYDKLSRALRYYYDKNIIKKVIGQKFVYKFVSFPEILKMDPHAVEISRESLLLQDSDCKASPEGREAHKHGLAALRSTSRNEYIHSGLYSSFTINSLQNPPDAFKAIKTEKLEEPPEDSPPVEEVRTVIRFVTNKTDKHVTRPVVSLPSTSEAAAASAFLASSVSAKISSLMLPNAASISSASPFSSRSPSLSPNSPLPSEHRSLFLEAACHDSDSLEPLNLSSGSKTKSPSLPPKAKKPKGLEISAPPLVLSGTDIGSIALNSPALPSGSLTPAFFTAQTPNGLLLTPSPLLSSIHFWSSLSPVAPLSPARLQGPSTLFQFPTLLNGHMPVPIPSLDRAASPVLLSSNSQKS
# Summary of the method: as §1
# [10] = biological target: T7, FEV (Homo sapiens, UniProt Q99581 1-238); conditions: protein: recombinant; tags: N-terminal GST; dsDNA, one strand shown
# T7 sequence: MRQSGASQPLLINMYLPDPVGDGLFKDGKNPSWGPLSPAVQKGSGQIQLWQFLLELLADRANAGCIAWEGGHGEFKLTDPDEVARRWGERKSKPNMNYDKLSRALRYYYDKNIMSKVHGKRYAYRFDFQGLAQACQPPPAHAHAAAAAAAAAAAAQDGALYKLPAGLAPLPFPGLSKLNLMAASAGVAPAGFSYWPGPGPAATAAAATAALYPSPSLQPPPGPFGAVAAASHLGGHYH
# Summary of the method: as §1
# [11] = biological target: ETV5 (Homo sapiens, UniProt P41161 1-510); conditions: protein: recombinant; tags: N-terminal GST; dsDNA, one strand shown
# ETV5, sequence (P41161 whole entry): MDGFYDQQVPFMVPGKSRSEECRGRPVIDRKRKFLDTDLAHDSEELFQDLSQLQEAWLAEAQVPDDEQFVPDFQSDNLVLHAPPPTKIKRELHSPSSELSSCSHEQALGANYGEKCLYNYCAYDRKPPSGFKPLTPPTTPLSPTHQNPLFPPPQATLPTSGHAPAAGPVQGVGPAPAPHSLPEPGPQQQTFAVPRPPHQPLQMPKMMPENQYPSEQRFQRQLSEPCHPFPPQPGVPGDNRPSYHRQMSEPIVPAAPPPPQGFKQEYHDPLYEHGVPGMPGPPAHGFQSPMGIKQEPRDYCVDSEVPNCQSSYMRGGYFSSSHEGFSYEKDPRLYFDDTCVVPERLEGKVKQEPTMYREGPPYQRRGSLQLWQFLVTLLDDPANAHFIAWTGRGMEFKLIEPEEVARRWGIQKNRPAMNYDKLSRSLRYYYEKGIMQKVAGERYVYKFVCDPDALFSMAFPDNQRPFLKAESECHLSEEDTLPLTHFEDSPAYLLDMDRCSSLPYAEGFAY
# Summary of the method: as §1
# [12] = biological target: HSF1 (Homo sapiens, UniProt Q00613 1-529); conditions: protein: recombinant; tags: N-terminal GST; chain copies: 3; dsDNA, one strand shown
# HSF1, sequence (Q00613 whole entry): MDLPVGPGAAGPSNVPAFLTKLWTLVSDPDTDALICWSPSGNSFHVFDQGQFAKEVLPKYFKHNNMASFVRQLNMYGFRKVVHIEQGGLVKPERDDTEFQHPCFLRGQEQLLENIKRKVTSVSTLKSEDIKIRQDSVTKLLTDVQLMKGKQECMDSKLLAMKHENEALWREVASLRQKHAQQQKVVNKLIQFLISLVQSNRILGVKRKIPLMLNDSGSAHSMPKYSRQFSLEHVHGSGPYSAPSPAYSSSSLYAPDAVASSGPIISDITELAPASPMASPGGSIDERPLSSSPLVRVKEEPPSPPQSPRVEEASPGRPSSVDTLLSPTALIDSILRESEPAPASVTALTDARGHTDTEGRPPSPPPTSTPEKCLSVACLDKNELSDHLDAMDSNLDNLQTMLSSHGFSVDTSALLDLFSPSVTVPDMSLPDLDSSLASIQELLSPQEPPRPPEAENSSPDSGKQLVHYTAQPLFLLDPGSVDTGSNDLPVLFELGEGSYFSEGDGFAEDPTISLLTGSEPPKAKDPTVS
# Summary of the method: as §1
# [13] = biological target: T8, SPIC (Homo sapiens, UniProt Q8N5J4 1-248); conditions: protein: recombinant; tags: N-terminal GST; dsDNA, one strand shown
# T8 sequence: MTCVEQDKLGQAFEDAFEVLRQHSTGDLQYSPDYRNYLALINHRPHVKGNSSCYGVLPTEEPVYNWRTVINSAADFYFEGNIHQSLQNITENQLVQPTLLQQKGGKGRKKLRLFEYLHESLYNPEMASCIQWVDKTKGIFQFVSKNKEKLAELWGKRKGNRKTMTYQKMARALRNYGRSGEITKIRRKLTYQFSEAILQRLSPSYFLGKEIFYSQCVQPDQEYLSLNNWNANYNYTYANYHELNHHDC
# Summary of the method: as §1
# [14] = biological target: ELF4 (Homo sapiens, UniProt Q99607 1-663); conditions: protein: recombinant; tags: N-terminal GST; dsDNA, one strand shown
# ELF4, sequence (Q99607 whole entry): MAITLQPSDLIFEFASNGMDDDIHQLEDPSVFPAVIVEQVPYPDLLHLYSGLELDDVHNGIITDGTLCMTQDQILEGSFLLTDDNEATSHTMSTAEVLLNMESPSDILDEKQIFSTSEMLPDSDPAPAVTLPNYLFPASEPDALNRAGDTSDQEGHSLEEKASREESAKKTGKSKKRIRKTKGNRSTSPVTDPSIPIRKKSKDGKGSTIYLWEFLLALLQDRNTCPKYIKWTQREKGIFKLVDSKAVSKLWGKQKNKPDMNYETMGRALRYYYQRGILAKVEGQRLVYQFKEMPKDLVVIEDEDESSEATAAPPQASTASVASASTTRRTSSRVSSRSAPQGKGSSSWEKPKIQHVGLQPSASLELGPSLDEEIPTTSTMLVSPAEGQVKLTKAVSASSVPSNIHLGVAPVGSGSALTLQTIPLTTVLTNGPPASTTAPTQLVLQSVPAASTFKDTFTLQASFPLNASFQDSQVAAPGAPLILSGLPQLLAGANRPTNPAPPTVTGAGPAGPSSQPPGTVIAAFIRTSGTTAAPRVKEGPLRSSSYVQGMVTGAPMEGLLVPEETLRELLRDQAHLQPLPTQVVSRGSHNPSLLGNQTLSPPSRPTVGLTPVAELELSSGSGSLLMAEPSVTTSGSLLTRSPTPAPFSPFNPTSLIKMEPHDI
# Summary of the method: as §1
# [15] = biological target: T9, ELK4 (Homo sapiens, UniProt P28324-2 1-405); conditions: protein: recombinant; tags: N-terminal GST; dsDNA, one strand shown
# T9 sequence: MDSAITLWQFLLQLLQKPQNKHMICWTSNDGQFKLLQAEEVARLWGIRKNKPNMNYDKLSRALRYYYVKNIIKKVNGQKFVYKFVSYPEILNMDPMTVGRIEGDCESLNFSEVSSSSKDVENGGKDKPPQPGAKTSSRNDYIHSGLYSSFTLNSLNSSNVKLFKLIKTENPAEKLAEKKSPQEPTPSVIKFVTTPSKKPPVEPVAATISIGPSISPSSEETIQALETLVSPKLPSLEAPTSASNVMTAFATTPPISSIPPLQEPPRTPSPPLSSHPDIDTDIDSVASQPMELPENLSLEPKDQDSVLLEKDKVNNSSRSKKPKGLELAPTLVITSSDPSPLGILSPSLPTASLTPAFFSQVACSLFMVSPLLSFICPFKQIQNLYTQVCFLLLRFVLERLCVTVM
# Summary of the method: as §1
# [16] = biological target: T10, ETV2 (Homo sapiens, UniProt O00321 1-342); conditions: protein: recombinant; tags: N-terminal GST; dsDNA, one strand shown
# T10 sequence: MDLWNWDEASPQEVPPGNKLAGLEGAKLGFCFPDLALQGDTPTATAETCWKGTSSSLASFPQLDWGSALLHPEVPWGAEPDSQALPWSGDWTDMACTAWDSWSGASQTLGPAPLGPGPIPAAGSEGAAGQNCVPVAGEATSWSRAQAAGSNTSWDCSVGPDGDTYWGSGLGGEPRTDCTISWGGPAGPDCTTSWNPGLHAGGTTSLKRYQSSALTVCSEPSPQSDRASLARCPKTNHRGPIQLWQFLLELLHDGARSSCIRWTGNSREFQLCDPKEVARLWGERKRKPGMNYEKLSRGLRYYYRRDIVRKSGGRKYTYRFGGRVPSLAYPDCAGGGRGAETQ
# Summary of the method: as §1
# [17] = biological target: T11, ELF3 (Homo sapiens, UniProt P78545 1-371); conditions: protein: recombinant; tags: N-terminal GST; dsDNA, one strand shown
# T11 sequence: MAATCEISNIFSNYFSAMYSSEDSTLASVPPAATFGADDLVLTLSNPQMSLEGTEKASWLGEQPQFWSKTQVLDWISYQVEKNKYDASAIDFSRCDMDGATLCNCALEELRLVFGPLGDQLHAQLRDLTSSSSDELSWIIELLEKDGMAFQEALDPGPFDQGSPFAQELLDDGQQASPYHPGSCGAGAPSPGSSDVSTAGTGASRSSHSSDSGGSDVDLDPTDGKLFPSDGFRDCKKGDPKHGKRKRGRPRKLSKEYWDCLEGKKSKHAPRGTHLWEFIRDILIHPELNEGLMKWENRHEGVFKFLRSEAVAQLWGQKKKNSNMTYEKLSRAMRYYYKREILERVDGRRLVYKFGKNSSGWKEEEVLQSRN
# Summary of the method: as §1
# [18] = biological target: CRX (Homo sapiens, UniProt O43186 1-299); conditions: protein: recombinant; tags: N-terminal GST; dsDNA, one strand shown
# CRX, sequence (O43186 whole entry): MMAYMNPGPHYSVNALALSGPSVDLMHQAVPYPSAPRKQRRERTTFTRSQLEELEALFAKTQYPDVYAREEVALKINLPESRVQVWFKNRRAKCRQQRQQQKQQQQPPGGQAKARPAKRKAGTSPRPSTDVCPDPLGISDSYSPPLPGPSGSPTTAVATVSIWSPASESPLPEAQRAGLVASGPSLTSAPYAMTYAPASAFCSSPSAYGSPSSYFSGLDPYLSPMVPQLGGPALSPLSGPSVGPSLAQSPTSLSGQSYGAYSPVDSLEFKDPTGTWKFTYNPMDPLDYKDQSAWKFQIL
# Summary of the method: as §1
# [19] = biological target: ETV1 (Homo sapiens, UniProt P50549 1-477); conditions: protein: recombinant; tags: N-terminal GST; dsDNA, one strand shown
# ETV1, sequence (P50549 whole entry): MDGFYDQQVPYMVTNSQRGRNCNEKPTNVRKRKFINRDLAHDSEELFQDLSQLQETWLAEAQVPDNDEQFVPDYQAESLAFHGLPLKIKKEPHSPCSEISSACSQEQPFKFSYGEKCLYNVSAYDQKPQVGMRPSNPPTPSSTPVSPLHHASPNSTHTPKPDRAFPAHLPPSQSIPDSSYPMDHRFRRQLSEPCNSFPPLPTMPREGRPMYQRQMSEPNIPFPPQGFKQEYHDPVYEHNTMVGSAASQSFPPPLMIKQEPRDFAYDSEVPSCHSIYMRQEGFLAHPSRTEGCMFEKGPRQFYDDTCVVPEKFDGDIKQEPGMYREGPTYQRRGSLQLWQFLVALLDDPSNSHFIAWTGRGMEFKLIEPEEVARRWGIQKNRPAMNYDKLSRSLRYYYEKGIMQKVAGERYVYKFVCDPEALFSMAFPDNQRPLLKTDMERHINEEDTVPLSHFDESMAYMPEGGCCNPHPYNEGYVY
# Summary of the method: as §1
sequence,measurement,setting,value
CCCACG,binding signal,[1],"1.17 fold enrichment (6-mer frequency, TF over GST control)"
same,binding signal,[2],"1.2 fold enrichment (6-mer frequency, TF over GST control)"
same,binding signal,[3],"1.26 fold enrichment (6-mer frequency, TF over GST control)"
same,binding signal,[4],"1.09 fold enrichment (6-mer frequency, TF over GST control)"
same,binding signal,[5],"1.19 fold enrichment (6-mer frequency, TF over GST control)"
same,binding signal,[6],"1.2 fold enrichment (6-mer frequency, TF over GST control)"
same,binding signal,[7],"1.08 fold enrichment (6-mer frequency, TF over GST control)"
same,binding signal,[8],"1.16 fold enrichment (6-mer frequency, TF over GST control)"
same,binding signal,[9],"1.29 fold enrichment (6-mer frequency, TF over GST control)"
same,binding signal,[10],"1.13 fold enrichment (6-mer frequency, TF over GST control)"
same,binding signal,[11],"1.22 fold enrichment (6-mer frequency, TF over GST control)"
same,binding signal,[12],"1.01 fold enrichment (6-mer frequency, TF over GST control)"
same,binding signal,[13],"1.22 fold enrichment (6-mer frequency, TF over GST control)"
same,binding signal,[14],"1.27 fold enrichment (6-mer frequency, TF over GST control)"
same,binding signal,[15],"1.25 fold enrichment (6-mer frequency, TF over GST control)"
same,binding signal,[16],"1.01 fold enrichment (6-mer frequency, TF over GST control)"
same,binding signal,[17],"1.21 fold enrichment (6-mer frequency, TF over GST control)"
same,binding signal,[18],"1 fold enrichment (6-mer frequency, TF over GST control)"
same,binding signal,[19],"1.06 fold enrichment (6-mer frequency, TF over GST control)"
